# Assay results from ChEMBL document CHEMBL4513156, “CO-ADD screening of NCPRI (Romania) compounds”.
# Measured potencies and affinities stand elsewhere.
# Test system: Candida albicans
# Details: 32 ug/mL
row,Structure (SMILES),Inhibition
1,O=C(N/N=C1\C[C@@H]2[C@H](COC(c3ccccc3)(c3ccccc3)c3ccccc3)C[C@H](CO)[C@@H]2C1)c1ccncc1,12.2%
2,O=C(NN=CC[C@@H]1[C@@H](/C=C/[C@@H](O)CCc2ccccc2)[C@H](O)C[C@@H]1O)c1ccncc1,-1.24%
3,O=C(NNC(=O)c1cccc([N+](=O)[O-])c1C(=O)O)c1ccncc1,1.9%
4,O=C(NN=CC[C@H]1[C@H](CO)[C@@H](O)C[C@H]1O)c1ccncc1,0.85%
5,COC(=O)CCCCCC[C@@H]1[C@@H](/C=N/NC(=O)c2ccncc2)[C@H](O)C[C@@H]1O,0.11%
6,O=C(NNC(c1ccccc1)(c1ccccc1)c1ccccc1)c1ccncc1,3.62%
7,O=C(NN=C[C@H]1[C@H]2CC(O)OC[C@H]2C[C@H]1O)c1ccncc1 (some centres undefined),3.89%
8,O=C(N/N=C1/C[C@H]2[C@H](CO)[C@@H]1C[C@@H]2Cl)c1ccncc1,2.15%
9,O=C(NN=C[C@H]1[C@@H]2CCO[C@@H]2C[C@@H]1O)c1ccncc1,2.27%
10,O=C(N/N=C/[C@@H]1C[C@H](CO)[C@@H]2CCC[C@@H]21)c1ccncc1,0.02%
11,CC(C)(C)[Si](C)(C)O[C@H](/C=C/[C@@H]1[C@@H](CC=NNC(=O)c2ccncc2)[C@@H](O)C[C@H]1O[Si](C)(C)C(C)(C)C)CCc1ccccc1,0.84%
12,COC(=O)CCCCCC[C@@H]1[C@@H](/C=N/NC(=O)c2ccncc2)[C@H](OC(=O)c2ccccc2)C[C@@H]1O,0.87%
13,NNC(=O)c1ccncc1 [ISONIAZID],0.98%
14,O=C(N/N=C1/C2C[C@H]3C(C2CO)[C@H]13)c1ccncc1 (some centres undefined),0.37%
15,O=C(NNC(=O)[C@@H]1C[C@H](C(=O)O)[C@@H]2CC=C[C@@H]21)c1ccncc1,1.29%
16,O=C(N/N=C1\CC[C@@H]2[C@H]1[C@H](OC(=O)c1ccccc1)C[C@@H]2OC(=O)c1ccccc1)c1ccncc1,12.8%
17,O=C1C[C@@H]2[C@@H](C=NNC(=O)c3ccncc3)[C@@H](C[C@H]2Cl)O1,2.47%
18,O=C(N/N=C/COc1cccc(Cl)c1)c1ccncc1,1.44%
19,O=C1C[C@H]2[C@H](/C=N/NC(=O)c3ccncc3)[C@H](C[C@@H]2Cl)O1,3.46%

row,Structure (SMILES),Inhibition
1,O=C(N/N=C1/C[C@@H]2[C@@H](C(=O)O)[C@H]1C[C@H]2Cl)c1ccncc1,7.78%
2,COC(=O)C[C@H]1[C@H](/C=N\NC(=O)c2ccncc2)[C@@H](O[Si](C)(C)C(C)(C)C)C[C@@H]1Cl,1.67%
3,O=C(N/N=C1\C[C@@H]2[C@@H](CO)[C@H]1C[C@H]2Cl)c1ccncc1,-0.38%
4,O=C(N/N=C/C[C@@H]1[C@@H](/C=C/[C@@H](O)COc2cccc(Cl)c2)[C@H](O)C[C@@H]1O)c1ccncc1,0.21%
5,O=C(NN=CC[C@@H]1[C@@H](COC2CCCCO2)[C@H](OC2CCCCO2)C[C@@H]1O)c1ccncc1 (some centres undefined),1.39%
6,CC(C)(C)[Si](C)(C)OCC1C2C[C@H]3C1[C@@H]3/C2=N/NC(=O)c1ccncc1 (some centres undefined),-2%
7,O=C(N/N=C/C[C@@H]1[C@@H](CO)[C@H](O)C[C@@H]1O)c1ccncc1,0.37%
8,O=C(N/N=C/CCCO)c1ccncc1,0.75%
9,O=C(NN=CC[C@@H]1[C@@H](/C=C/[C@@H](O)CCc2ccccc2)[C@H](OC(=O)c2ccccc2)C[C@@H]1O)c1ccncc1,5.97%
10,O=C(NNC(=O)c1ccc([N+](=O)[O-])cc1C(=O)O)c1ccncc1,3.64%
11,O=C(N/N=C1/C[C@@H]2[C@H](COC(c3ccccc3)(c3ccccc3)c3ccccc3)C[C@H](COC(c3ccccc3)(c3ccccc3)c3ccccc3)[C@@H]2C1)c1ccncc1,2.84%
12,O=C(ON/N=C/[C@@H]1[C@@H]2C[C@H](Cl)[C@H]1C[C@H]2O)c1ccncc1,5.82%
13,O=C(N/N=C1/C[C@@H]2[C@H](C1)[C@H](OC(=O)c1ccccc1)C[C@@H]2OC(=O)c1ccccc1)c1ccncc1,16.2%
14,CC(C)(C)[Si](C)(C)OC[C@H]1[C@H](CC=NNC(=O)c2ccncc2)[C@H](O)C[C@@H]1O[Si](C)(C)C(C)(C)C,3.64%
15,O=C(N/N=C/C[C@@H]1[C@@H](/C=N/NC(=O)c2ccncc2)[C@H](O)C[C@@H]1O)c1ccncc1,0.98%
16,O=C(N/N=C/C[C@@H]1[C@@H](/C=C/[C@@H](O)COc2ccccc2)[C@H](O)C[C@@H]1O)c1ccncc1,0.82%
17,O=C(NNC(=O)[C@@H]1C[C@H](C(=O)O)[C@@H]2CCC[C@@H]21)c1ccncc1,2.57%
18,O=C(N/N=C1/C2C[C@H]3C(C2C(=O)O)[C@@H]13)c1ccncc1 (some centres undefined),0.22%

# Test system: Cryptococcus neoformans
# Details: Concentration 32 ug.mL-1; ASSAY_TEST Inhibition of Fungal Growth; detection method Resazurin; Absorption (OD600-OD570); plate type 384well; NBS; CORNING #3640
row,Structure (SMILES),Inhibition
1,O=C(N/N=C1\C[C@@H]2[C@H](COC(c3ccccc3)(c3ccccc3)c3ccccc3)C[C@H](CO)[C@@H]2C1)c1ccncc1,-65.69%
2,O=C(NN=CC[C@@H]1[C@@H](/C=C/[C@@H](O)CCc2ccccc2)[C@H](O)C[C@@H]1O)c1ccncc1,-90.23%
3,O=C(NNC(=O)c1cccc([N+](=O)[O-])c1C(=O)O)c1ccncc1,-5.54%
4,O=C(NN=CC[C@H]1[C@H](CO)[C@@H](O)C[C@H]1O)c1ccncc1,-70.97%
5,COC(=O)CCCCCC[C@@H]1[C@@H](/C=N/NC(=O)c2ccncc2)[C@H](O)C[C@@H]1O,-95.51%
6,O=C(NNC(c1ccccc1)(c1ccccc1)c1ccccc1)c1ccncc1,-75.72%
7,O=C(NN=C[C@H]1[C@H]2CC(O)OC[C@H]2C[C@H]1O)c1ccncc1 (some centres undefined),-80.47%
8,O=C(N/N=C1/C[C@H]2[C@H](CO)[C@@H]1C[C@@H]2Cl)c1ccncc1,-80.47%
9,O=C(NN=C[C@H]1[C@@H]2CCO[C@@H]2C[C@@H]1O)c1ccncc1,-54.08%
10,O=C(N/N=C/[C@@H]1C[C@H](CO)[C@@H]2CCC[C@@H]21)c1ccncc1,-36.93%
11,CC(C)(C)[Si](C)(C)O[C@H](/C=C/[C@@H]1[C@@H](CC=NNC(=O)c2ccncc2)[C@@H](O)C[C@H]1O[Si](C)(C)C(C)(C)C)CCc1ccccc1,-66.75%
12,COC(=O)CCCCCC[C@@H]1[C@@H](/C=N/NC(=O)c2ccncc2)[C@H](OC(=O)c2ccccc2)C[C@@H]1O,-95.25%
13,NNC(=O)c1ccncc1 [ISONIAZID],-55.93%
14,O=C(N/N=C1/C2C[C@H]3C(C2CO)[C@H]13)c1ccncc1 (some centres undefined),-50.92%
15,O=C(NNC(=O)[C@@H]1C[C@H](C(=O)O)[C@@H]2CC=C[C@@H]21)c1ccncc1,-37.2%
16,O=C(N/N=C1\CC[C@@H]2[C@H]1[C@H](OC(=O)c1ccccc1)C[C@@H]2OC(=O)c1ccccc1)c1ccncc1,-65.69%
17,O=C1C[C@@H]2[C@@H](C=NNC(=O)c3ccncc3)[C@@H](C[C@H]2Cl)O1,-98.94%
18,O=C(N/N=C/COc1cccc(Cl)c1)c1ccncc1,-88.39%
19,O=C1C[C@H]2[C@H](/C=N/NC(=O)c3ccncc3)[C@H](C[C@@H]2Cl)O1,-80.73%

row,Structure (SMILES),Inhibition
1,O=C(N/N=C1/C[C@@H]2[C@@H](C(=O)O)[C@H]1C[C@H]2Cl)c1ccncc1,-56.2%
2,COC(=O)C[C@H]1[C@H](/C=N\NC(=O)c2ccncc2)[C@@H](O[Si](C)(C)C(C)(C)C)C[C@@H]1Cl,-101.31%
3,O=C(N/N=C1\C[C@@H]2[C@@H](CO)[C@H]1C[C@H]2Cl)c1ccncc1,-60.68%
4,O=C(N/N=C/C[C@@H]1[C@@H](/C=C/[C@@H](O)COc2cccc(Cl)c2)[C@H](O)C[C@@H]1O)c1ccncc1,-81.79%
5,O=C(NN=CC[C@@H]1[C@@H](COC2CCCCO2)[C@H](OC2CCCCO2)C[C@@H]1O)c1ccncc1 (some centres undefined),-44.06%
6,CC(C)(C)[Si](C)(C)OCC1C2C[C@H]3C1[C@@H]3/C2=N/NC(=O)c1ccncc1 (some centres undefined),-48.28%
7,O=C(N/N=C/C[C@@H]1[C@@H](CO)[C@H](O)C[C@@H]1O)c1ccncc1,-75.19%
8,O=C(N/N=C/CCCO)c1ccncc1,-50.92%
9,O=C(NN=CC[C@@H]1[C@@H](/C=C/[C@@H](O)CCc2ccccc2)[C@H](OC(=O)c2ccccc2)C[C@@H]1O)c1ccncc1,-72.55%
10,O=C(NNC(=O)c1ccc([N+](=O)[O-])cc1C(=O)O)c1ccncc1,-51.18%
11,O=C(N/N=C1/C[C@@H]2[C@H](COC(c3ccccc3)(c3ccccc3)c3ccccc3)C[C@H](COC(c3ccccc3)(c3ccccc3)c3ccccc3)[C@@H]2C1)c1ccncc1,-17.15%
12,O=C(ON/N=C/[C@@H]1[C@@H]2C[C@H](Cl)[C@H]1C[C@H]2O)c1ccncc1,-97.88%
13,O=C(N/N=C1/C[C@@H]2[C@H](C1)[C@H](OC(=O)c1ccccc1)C[C@@H]2OC(=O)c1ccccc1)c1ccncc1,-110.81%
14,CC(C)(C)[Si](C)(C)OC[C@H]1[C@H](CC=NNC(=O)c2ccncc2)[C@H](O)C[C@@H]1O[Si](C)(C)C(C)(C)C,-64.37%
15,O=C(N/N=C/C[C@@H]1[C@@H](/C=N/NC(=O)c2ccncc2)[C@H](O)C[C@@H]1O)c1ccncc1,-79.15%
16,O=C(N/N=C/C[C@@H]1[C@@H](/C=C/[C@@H](O)COc2ccccc2)[C@H](O)C[C@@H]1O)c1ccncc1,-89.18%
17,O=C(NNC(=O)[C@@H]1C[C@H](C(=O)O)[C@@H]2CCC[C@@H]21)c1ccncc1,-51.45%
18,O=C(N/N=C1/C2C[C@H]3C(C2C(=O)O)[C@@H]13)c1ccncc1 (some centres undefined),-16.35%
